In PubChem BioAssay (EPA / NIEHS) one finds outcome and AC50 data, which are given here for 24 compounds.

Assay [1] can be described thus: Tanguay_ZF_120hpf_PIG_legacy: (Legacy) Oregon State University Tanguay Lab 120 Hour Post-fertilization zebrafish Assay for Pigmentation Malformation (AID 2283650). An outline of the steps:
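Pronase dechorionation at 4 hpf; embryos plated at 6 hpf, one per well; static exposure, sealed and foil-covered, 28C, to 120 hpf; pigmentation read by brightfield, binary; DMSO 0.64% baseline, 5uM trimethyltin chloride positive control.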

The nature of assay [2]: Tanguay_ZF_120hpf_CIRC_legacy: (Legacy) Oregon State University Tanguay Lab 120 Hour Post-fertilization zebrafish Assay for Circulatory Malformation (AID 2283651). In short, it runs like this:
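Read-out: presence or absence of circulatory malformation at 120 hpf, scored by brightfield microscopy, fitted in the gain-of-signal direction against DMSO baseline. Wild-type 5D larvae were exposed from 6 hpf after enzymatic chorion removal.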

Assay [3] in a line: Tanguay_ZF_120hpf_SWIM_legacy: (Legacy) Oregon State University Tanguay Lab 120 Hour Post-fertilization zebrafish Assay for Swim Bladder Malformation (AID 2283654).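 Further: swim bladder malformation in each larva scored yes or no under brightfield.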 An outline of the steps: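 Embryos lacking chorions were exposed individually and statically to test chemical from 6 to 120 hpf at 28C, with 0.64% DMSO as vehicle. At 120 hpf, swim bladder malformation was recorded as present or absent by brightfield microscopy.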

Assay [4] in a line: Tanguay_ZF_120hpf_TRUN_legacy: (Legacy) Oregon State University Tanguay Lab 120 Hour Post-fertilization zebrafish Assay for Truncated Body (AID 2283655). An outline of the steps:
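Whole-embryo zebrafish screen: dechorionated 5D embryos, static exposure 6–120 hpf, 28C, sealed foil-covered plates, 0.64% DMSO. Binary truncation call; gain of signal versus DMSO baseline.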

Assay [5] concerns Thyroperoxidase (TPO), gene 54314. The assay can be described thus: CCTE_Simmons_AUR_rTPO: CCTE's Amplex UltraRed Assay for Thyroperoxidase (TPO) Inhibition, Simmons Lab (AID 2283662).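 On AC50: potency for loss of signal meaning inhibition of peroxidase activity.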 An outline of the steps: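 Endpoint is decreased Amplex UltraRed fluorescence after a 30-min, 37C reaction of rat thyroid microsomes with 300 uM H2O2. Eight test concentrations (5 nM–87.5 uM final) in 0.5% DMSO, three biological replicates each.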

Read-out in assay [6]: kallikrein-3 (KLK3), KLK3 (gene 354)
The assay can be described thus: LTEA_HepaRG_KLK3: Life Technologies and Expression Analysis (LTEA) Assay for kallikrein-3 (KLK3) using HepaRG (AID 2283652; active means hit-call score of the fitted dose curve at least 0.9, where 1 is the maximum; inactive means score below 0.9). Conditions: mRNA level, 48 h; actives raise or lower the signal. As for the experimental part: LTEA_HepaRG is a cell based, multiplexed-readout assay that uses HepaRG, a human liver cell line, with measurements taken at 48 hours after chemical dosing on a 96-well plate.LTEA_HepaRG_KLK3 is one of 102 assay component(s) measured in the LTEA HepaRG cell culture assay. It is a marker of Cellular remodeling.Data from the assay component LTEA_HepaRG_KLK3 was analyzed into 1 endpoint. This assay endpoint, LTEA_HepaRG_KLK3, was analyzed with bidirectional fitting relative to DMSO as the negative control and baseline of activity. Using a type of inducible reporter, measures of mRNA induction for gain or loss-of-signal activity can be used to understand regulation of transcription factor activity. To generalize the intended target to other relatable targets, this assay endpoint is annotated to the protease intended target family, where the subfamily is Cellular remodeling.
A total of 1060 chemcials from the ToxCast library were tested in eight-point concentration-response experiments. Cell culture and cytotoxicity assays were conducted at Thermo Fisher Scientific's Custom Services facility (Madison, WI). A single lot of human HepaRG cells (Thermo Fisher Scientific, Frederick, MD) was used for the cell culture experiments. 96-well format collagen type I coated plates of human HepaRG cells were prepared using established methods. Briefly, cryopreserved HepaRG cells were thawed, plated at a density of approximately 100,000 cells/well in HepaRG Thaw, Plate, and General Purpose media (HPRG770, Thermo Fisher Scientific), and incubated for 48 hours. […] Fluidigm's 96.96 Dynamic ArrayTM (Fluidigm, Amsterdam, the Netherlands) technology was used for gene expression analyses by quantitative reverse transcription polymerase chain reaction (qRT-PCR, performed by Quintiles/Expression Analysis, Durham, NC)89. […]

Read-out in assay [7]: solute carrier (SLC22A6), SLC22A6 (gene 9356)
The assay can be described thus: LTEA_HepaRG_SLC22A6: Life Technologies and Expression Analysis (LTEA) Assay for solute carrier (SLC22A6) using HepaRG (AID 2283653; active means hit-call score of the fitted dose curve at least 0.9, where 1 is the maximum; inactive means score below 0.9). Conditions: mRNA level, 48 h; actives raise or lower the signal. In short, it runs like this:
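HepaRG, human liver line; 48 h chemical exposure; 8-pt half-log series from 100 uM in 0.5% DMSO, duplicate wells. Readout: TaqMan qRT-PCR of SLC22A6 mRNA, housekeeping-normalised; bidirectional curve fit vs DMSO baseline.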

Read-out in assay [8]: solute carrier (SLC10A1), SLC10A1 (gene 6554)
The assay can be described thus: LTEA_HepaRG_SLC10A1: Life Technologies and Expression Analysis (LTEA) Assay for solute carrier (SLC10A1) using HepaRG (AID 2283657; active means hit-call score of the fitted dose curve at least 0.9, where 1 is the maximum; inactive means score below 0.9). The note with it: mRNA level, 48 h; actives raise or lower the signal. In short, it runs like this: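 Transcript levels were measured by qRT-PCR after human HepaRG cells received test chemical for 48 hours, up to 100 uM in half-log dilutions. Values come from bidirectional concentration-response fitting relative to 0.5% DMSO vehicle.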

Read-out in assay [9]: matrix metalloproteinase-1 (MMP1), MMP1 (gene 4312)
The assay can be described thus: LTEA_HepaRG_MMP1: Life Technologies and Expression Analysis (LTEA) Assay for matrix metalloproteinase-1 (MMP1) using HepaRG (AID 2283658; active means hit-call score of the fitted dose curve at least 0.9, where 1 is the maximum; inactive means score below 0.9). The note with it: mRNA level, 48 h; actives raise or lower the signal. An outline of the steps: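 MMP1 transcript read by TaqMan qRT-PCR (Fluidigm array) after 48 h chemical exposure of HepaRG cells in serum-free induction medium. Eight-point half-log series, top 100 uM, 0.5% DMSO vehicle. Bidirectional curve fit against DMSO baseline.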

A short description of assay [10]: Tanguay_ZF_120hpf_NC_legacy: (Legacy) Oregon State University Tanguay Lab 120 Hour Post-fertilization zebrafish Assay for Notochord and Tail Malformation (AID 2283656). An outline of the steps: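 Dechorionated Tropical 5D wild-type zebrafish embryos, one per well from 6 hpf, statically exposed to 120 hpf at 28C in 0.64% DMSO final. Notochord distortion scored present/absent by brightfield; dead embryos excluded.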

For orientation: AC50 means the concentration giving half of the maximal activity seen.

Records with an inconclusive call do not appear. Calls of active or inactive are those of the source. How the source made its calls, unless noted: active means hit-call score of the fitted dose curve at least 0.9, where 1 is the maximum; inconclusive means response in the unintended direction; inactive means score below 0.9.

Regarding `CC(C)CCCCCCCOC(=O)CCCCC(=O)OCCCCCCCC(C)C`, the outcome in [1], in [2], in assay [3] and in assay [4] was inactive.
For the compound `O=C1CCC(N2C(=O)c3ccccc3C2=O)C(=O)N1` (configuration not stated), the result in [1], in assay [2], in assay [3] and in assay [4] was inactive.
For the compound `COCCOc1cc2cc(C(=O)NC3CCN(C(C)C)CC3)n(CC(=O)Nc3ccc(Cl)cn3)c2cn1`, the call in assay [1], in assay [2], in assay [3] and in [4] was inactive.
In the case of `O=C(CCCCCCCCc1cccnc1)N1CCC(C=C(c2ccccc2)c2ccccc2)CC1`, the result in assay [1], in assay [2], in assay [3] and in assay [4] was inactive. The AC50 in [5] is 27.6 µM (active).
As to `O=C1CCCCCN1`, the compound was called inactive in assay [1], in assay [2], in assay [3] and in [4].
As for `C=CC(=C)CCC=C(C)C`, the outcome in assay [1], in assay [2], in [6], in assay [7], in assay [4] and in assay [8] was inactive. Besides, the outcome in assay [9] and in [5] was inactive.
For `CCn1nc(Cc2ccccc2)cc1C1CCN(C[C@H]2C[C@H](N(C)[C@@H](C(=O)O)C(C)C)C[C@@H]2c2cccc(F)c2)CC1`, the result in assay [1], in assay [2], in [3] and in assay [4] was inactive. Moreover, in assay [5], the AC50 is 30.7 µM (active).
In the case of `CC(C)CCCCCCOC(=O)c1ccc(C(=O)OCCCCCCC(C)C)c(C(=O)OCCCCCCC(C)C)c1`, the compound was called inactive in [1], in assay [2], in assay [6], in assay [7], in assay [3] and in assay [4]. The compound was called inactive in assay [8] and in assay [9].
For the compound `Fc1ccccc1[C@@H](F)COC1CCC(Nc2ncnc3[nH]ncc23)CC1` (some centres not stated), the result in assay [1], in [2], in [3], in assay [4] and in assay [10] was inactive.
Regarding `CC(=O)c1ccc2c(c1)[C@H](NC(=O)c1ccc(F)cc1)[C@@H](O)C(C)(C)O2`, the compound was called inactive in [1], in [2], in assay [3] and in assay [4].
For `CC(C)=CCCC(C)=CC=O`, the call in assay [1], in [2], in [3] and in [4] was inactive. The AC50 in assay [5] was 43.8 µM (active).
On to `Cc1[nH]cnc1C[C@H]1CCc2c(C)c3ccccc3n2C1=O`, for which the result in [1], in assay [2] and in assay [3] was inactive. Besides, the AC50 in assay [5] was 27.6 µM (active).
For `COC(=O)c1ccccc1O`, the result in [1], in [2], in assay [3], in [4] and in [10] was inactive.
In the case of `O=C(O)CC(O)C(=O)O` (configuration not stated), the compound was classed as inactive in assay [1], in assay [2], in assay [3] and in [4].
For `CC/C(=C\C(=N/O)C(N)=O)C(C)[N+](=O)[O-]` (configuration not stated), the outcome in assay [1], in [2], in assay [3], in assay [4] and in assay [10] was inactive. Moreover, the concentration at half-maximal activity (AC50) in assay [5] is 26.3 µM (active).
`CC(C)(O)c1coc(S(=O)(=O)NC(=O)Nc2c3c(cc4c2CCC4)CCC3)c1`: the outcome in [1], in [2], in assay [3] and in assay [4] was inactive. Besides, in assay [5], the half-maximal activity concentration (AC50) is 7.6 µM (active).
Turning to `Cc1c(-c2cccnc2)c2ccccc2n1CCCCC(=O)O`, the compound was classed as inactive in assay [1], in assay [2], in assay [3] and in assay [4].
With `On1ccccc1=S`, the call in assay [1], in assay [2] and in [4] was inactive. Besides, the values for the AC50 in assay [3], in assay [10] and in assay [5] were 0.0615 µM (active), 0.561 µM (active) and 17.5 µM (active), respectively.
As for `CCOC(=O)CC(CC(=O)OCC)(OC(C)=O)C(=O)OCC`, the compound was classed as inactive in assay [1], in assay [2] and in assay [3].
As for `O=C(OC[C@H]1O[C@@H](OC(=O)c2cc(O)c(O)c(OC(=O)c3cc(O)c(O)c(O)c3)c2)[C@H](OC(=O)c2cc(O)c(O)c(OC(=O)c3cc(O)c(O)c(O)c3)c2)[C@@H](OC(=O)c2cc(O)c(O)c(OC(=O)c3cc(O)c(O)c(O)c3)c2)[C@@H]1OC(=O)c1cc(O)c(O)c(OC(=O)c2cc(O)c(O)c(O)c2)c1)c1cc(O)c(O)c(OC(=O)c2cc(O)c(O)c(O)c2)c1`, the outcome in [1], in [2], in assay [3], in assay [4] and in assay [10] was inactive. In addition, the AC50 in [5] was 1.03 µM (active).
Take `COc1ccc(-n2nc(C(F)F)cc2-c2ccc(S(C)=O)cc2)cc1` (configuration not stated): the compound was classed as inactive in assay [1], in assay [2], in [3], in assay [4] and in assay [10].
In the case of `CC1(C)C(=O)N(Br)C(=O)N1Br`, the call in assay [1], in assay [2] and in [3] was inactive.
As to `C1=CCCC=CCCC=CCC1`, the outcome in [1], in [2], in [3], in [4] and in assay [10] was inactive.
In the case of `CC(C)CCO`, the outcome in [1], in assay [2], in assay [3], in [4] and in assay [10] was inactive.
